Measured values published in PubChem BioAssay AID1479 (National Center for Advancing Translational Sciences (NCATS), 2009).
In all, about 280,000 compounds went through this assay and about 820 (0.29%) were called active. About 1% were inconclusive and are not listed. The call rests on the fitted dose curve; in most records, active means well fitted curve in either direction with a large enough effect; inconclusive means small, poorly fitted or top-dose-only effect; inactive means flat fitted curve, though single readings scatter. What follows is part of a selection rich in actives, with near analogues and random picks from the rest. A call without a number means that no potency is given here.

assay: Total Fluorescence Counterscreen for Inhibitors of the Interaction of Thyroid Hormone Receptor and Steroid Receptor Coregulator 2; conditions: TRb/SRC2 Texas Red total fluorescence interference; series mostly up to 106 µM
Excerpt: NIH Molecular Libraries Probe Production Network [MLPCN]
NIH Chemical Genomics Center [NCGC]
Assay Provider: R. Kip Guy, St. Jude Children's Research Hospital
Thyroid receptor (TR) regulates many homeostatic processes including basal metabolism, cardiovascular function, body weight, and lipid trafficking. TR modulators are potential therapeutics for obesity and hyperlipidemias but current thyroid analogs have undesirable side effects, particularly cardiac stimulation. To identify inhibitors that specifically prevent the interaction of TR with the steroid receptor […] 2 (SRC2), a fluorescence polarization assay was screened. This assay detects interaction of the ligand-binding domain of human TRb with a Texas Red labeled SRC2 peptide, corresponding to a 20 amino acid region of the nuclear receptor interaction domain (Arnold et al., 2006). Total fluorescence (555 nm excitation and 632 nm emission) was measured to identify potential fluorescent and light absorbing compounds. Such compounds may be artifacts that interfere with the fluorescence polarization assay.
Arnold, L. A.; Estebanez-Perpina, E.; Togashi, M.; Shelat, A.; Ocasio, C. A.; McReynolds, A. C.; Nguyen, P.; Baxter, J. D.; Fletterick, R. J.; Webb, P.; Guy, R. K. A high-throughput screening method to identify small molecule inhibitors of thyroid hormone receptor coactivator binding. Sci STKE 2006, p 13.
NCGC Assay Protocol Summary:
For screening, 5 uL/well 0.6 uM TRb and 20 nM SRC2 Texas Red in protein buffer (20mM Tris hydrochloride, 100mM NaCl, 10% glycerol, 1mM EDTA, 0.01% NP-40, 1mM DTT, 1uM T3 and 5% DMSO) was dispensed into black solid 1536-well plates (Grenier) using a solenoid-based dispenser. Following transfer of 23 nL compound or DMSO vehicle by a pin tool, the plates were centrifuged 15 s at 1000 RPM and incubated 5 hr at ambient temperature. The plates were read by an Envision (Perkin Elmer) to detect fluorescence polarization of SRC2 Texas Red (555 nm excitation and 632 nm emission). Data were normalized to unbound (all components except TRb) and bound SRC2 Texas Red controls. Total fluorescence (TF) was calculated as follows: TF = S + 2P where S and P are fluorescence readings in the parallel and perpendicular channels, respectively.
Keywords: NIH Roadmap, MLPCN, MLI, MLSMR, qHTS, NCGC, qHTS, thyroid hormone receptor, steroid receptor coactivator, fluorescence polarization
Potency means the concentration at half of the fitted maximal effect; tags describe the fitted curve by direction and shape or compound fluorescence and quenching.

Row | Structure (SMILES) | Potency
1 | COc1cc(C(=O)NCC(c2ccc(Cl)cc2)N2CCOCC2)cc(OC)c1OC (centres undefined) | inactive
2 | COc1ccc2c(c1)C=CC1(O2)N(CCO)c2ccccc2C1(C)C (centres undefined) | 50.1 µM [fluorescent] (active)
3 | O=C(Nc1ccc(N2CCOCC2)cc1)c1ccc2c(c1)OCO2 | inactive
4 | CCOc1ccc(CCNC(=O)C(CC)n2nc(C)n3c(cc4sccc43)c2=O)cc1OCC (centres undefined) | inactive
5 | Cc1ccc(C)c2sc(NC(=O)c3ccc(S(=O)(=O)N4CCCC4)cc3)nc12 | inactive
6 | COc1ccccc1NC(=O)CN1C(=O)c2ccccc2Sc2ccc(C(=O)N3CCCC3)cc21 | inactive
7 | CC1(C)C(=O)N(Cl)C(=O)N1Cl | inactive
8 | COc1ccc(N2CCN(c3nc(-c4ccccc4F)nc4ccccc34)CC2)cc1 | inactive
9 | COc1ccc(CCNC(=O)c2cc3cccc4c3n2CC(C)S4)c(OC)c1OC (centres undefined) | inactive
10 | CC(C)(C)OC(=O)N1CCC(c2c(C(=O)NCc3ccccn3)cnn2-c2ccc(F)cc2)CC1 | inactive
11 | Cn1c(=O)c2c(ncn2CC(=O)Nc2cccc(C(F)(F)F)c2)n(C)c1=O | inactive
12 | COC(=O)c1ccc(CSc2nncn2C)cc1 | inactive
13 | COc1cccc(-c2nc(S(=O)(=O)c3ccc(C)cc3)c(NCc3ccccc3)o2)c1 | inactive
14 | CCOC(=O)c1ccc(NC(=O)CCS(=O)(=O)c2ccc3c(c2)oc(=O)n3C)cc1 | inactive
15 | O=C(Nc1cc(C(F)(F)F)ccc1Cl)c1ccc2c(c1)CCN2S(=O)(=O)c1ccccc1 | inactive
16 | CCC(Sc1nnc(-c2ccc(OC)cc2)c(-c2ccc(OC)cc2)n1)C(=O)NC1CCCCC1 (centres undefined) | inactive
17 | CCOc1cc(NC(=S)NCc2ccco2)c(OCC)cc1NC(=O)c1ccco1 | inactive
18 | CCOCCCNC(=O)c1c(NC(=O)c2nc(SC)ncc2Cl)sc2c1CCCC2 | inactive
19 | Cc1ccccc1CN1C(=O)c2ccccc2Sc2ccc(C(=O)NCCCN3CCOCC3)cc21 | inactive
20 | CN(Cc1ccccc1)C(=O)CCS(=O)(=O)c1cc(Br)cc2c1N(C(=O)C1CC1)CC2 | inactive
21 | COc1cc(OC)cc(C(=O)Nc2ccc3nc(Nc4cccc(C(F)(F)F)c4)cc(C)c3c2)c1 | inactive
22 | O=[N+]([O-])c1cccc(S(=O)(=O)N2CCCCCC2)c1 | inactive
23 | COCCNc1ncnc2c1c(-c1ccccc1)cn2-c1ccc(C)c(Cl)c1 | inactive
24 | Cc1cccc(-n2ccnc2SCC(=O)Nc2cccc3ccccc23)c1C | inactive
25 | CCOc1cccc(NC(=O)c2ccc(F)c(S(=O)(=O)N(CC)c3cccc(C)c3)c2)c1 | inactive

Row | Structure (SMILES) | Potency
26 | O=C(c1ccco1)n1nc(-c2ccc(Cl)cc2)nc1NCc1ccccc1 | inactive
27 | CCN(CC)S(=O)(=O)c1ccc2c(c1)nc(CN(C)C(=O)Nc1ccc(Cl)cc1)n2C | inactive
28 | COc1ccccc1NC(=O)c1cc(C2CC2)nc2c1c(C)nn2-c1ccc(C)cc1 | inactive
29 | CCC(=O)N1N=C(c2ccc(OC)cc2)CC1c1cn(-c2ccccc2)nc1-c1cccs1 (centres undefined) | inactive
30 | COc1cc(OC)c(-n2c(C)cc(C=O)c2C)cc1Cl | inactive
31 | CCOC(=O)c1ccc(NC(=O)c2csc3c2CCCCC3)cc1 | inactive
32 | CCCSc1nc2sc3c(c2c(=O)n1-c1cccc(Br)c1)CC(C)(C)OC3 | inactive
33 | O=C(Nc1ccc2c(c1)OCO2)c1ccc(N2C(=O)c3ccccc3C2=O)cc1 | 0.0079 µM [quencher] (active)
34 | COc1ccc(-c2c(C)nn3c(N4CCC(C(=O)N5CCCCC5)CC4)cc(C)nc23)cc1OC | inactive
35 | Cc1cccc(C(C)C)c1NC(=O)C(NS(=O)(=O)c1cccc2nsnc12)c1ccccc1 (centres undefined) | inactive
36 | C[Si](C)(C)N[Si](C)(C)C | inactive
37 | O=C(Nc1ccc(F)cc1F)c1cnn(-c2ccc(F)cc2)c1-n1cccc1 | inactive
38 | CCc1cccc(C)c1Nc1c(-c2ccc(N(C)C)cc2)nc2ncccn12 | inactive
39 | CC(C)(C)c1ccc(C(=O)NCC(c2ccc(Cl)cc2)N2CCOCC2)cc1 (centres undefined) | 10 µM [quencher] (active)
40 | O=C(Nc1ccon1)c1sc2ccccc2c1Cl | inactive
41 | COc1ccc(CNc2nc(-c3ccccc3)nn2C(=O)c2ccccc2OC)cc1 | inactive
42 | CCn1c(=O)c(=O)n(CC)c2cc(N3CCCCC3)c(NC(=O)c3ccc(Cl)cc3)cc21 | inactive
43 | COc1ccc(-c2nn(CC(=O)Nc3ccccc3F)c3c2cnc2ccc(F)cc23)cc1 | inactive
44 | CCOC(=O)C1CCN(c2nc3c(S(=O)(=O)c4ccc(CC)cc4)nnn3c3ccc(Cl)cc23)CC1 | inactive
45 | COCCNC(=O)Nc1ccc2nc(-c3ccco3)c(-c3ccco3)nc2c1 | 28.2 µM [quencher] (active)
46 | Cc1ccc(NC(=O)c2ccc(CN3CC(=O)N4CCCCC4C3=O)cc2)c(Cl)c1 (centres undefined) | 70.8 µM [quencher] (active)
47 | CCOC(=O)c1c(N)sc(C(C)=O)c1C | inactive
48 | CCOC(=O)c1c(NC(=O)Cc2coc3ccc(CC)cc23)sc2c1CCC2 | inactive
49 | O=C(Oc1ccc([N+](=O)[O-])cc1)c1ccc(Cl)c(S(=O)(=O)N2CCCCC2)c1 | 0.316 µM [quencher] (active)
